Source: PubChem BioAssay (NCATS)
Records with an inconclusive call do not appear. Calls of active or inactive are those of the source. Calls follow the shape of the dose curve; as a rule, active = well fitted curve in the direction sought with a large enough effect; inconclusive = small, poorly fitted or top-dose-only effect, or another doubt; inactive = no such curve, though single readings can be large; an effect the other way counts as inactive or inconclusive.

molecular target: Aldehyde dehydrogenase, mitochondrial (Homo sapiens) (UniProt P05091); assay: qHTS for Inhibitors of the Aldehyde Dehydrogenase Family (ALDH2) Primary screen (AID 2061308); conditions: ALDH2 enzyme inhibition qHTS, 1536-well; series mostly up to 56 µM; activity change, negative = inhibition: at the top concentration;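 also: plate controls were vehicle for no effect and reference inhibitor for full effect; nearly all actives have a fitted effect of over 55% in size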

Compound	activity change, negative = inhibition	Potency
Cc1cnc(-c2ccccc2C(C)C)nc1NCc1ccc(-c2cccnc2)cc1	10.4% (inactive)	
CC(=O)Nc1sc2c(c1-c1nc(-c3ccccc3)cs1)CCN(C(C)C)C2	13.1% (inactive)	
Cc1ccc(S(=O)(=O)Nc2cccc(C(=O)Nc3nc(-c4ccc(Cl)cc4)cs3)c2)cc1	1.56% (inactive)	
Cc1cc(C)n2ncc(C(=O)NC3CCC(C(C)(C)C)CC3)c2n1 (stereo not given)		inactive
O=C(Nc1ncc(Cc2ccc(C(F)(F)F)cc2)s1)c1cccc(-c2ccccc2)c1	4.03% (inactive)	
Cc1cn(-c2cc(F)cc(NC(=O)c3ccc(C)c(Nc4nccc(-c5cccnc5)n4)c3)c2)cn1	0.574% (inactive)	
CC(=O)c1cccc(NC(=O)Nc2nnc(-c3ccncc3)s2)c1	-14.4% (inactive)	
CC1=C(C(=O)Nc2ccon2)C(c2ccccc2Br)N=C(Nc2nc3ccccc3o2)N1 (stereo not given)	1.03% (inactive)	
COCCNc1nc(C)nc2c1nc(-c1ccccc1)n2CCN1CCCCC1	9.51% (inactive)	
COc1ccc2nc(-c3ccccc3OCc3ccccc3)sc2c1	1.65% (inactive)	
Cn1nnnc1Sc1ncnc2scc(-c3ccc[nH]3)c12	11.5% (inactive)	
Cc1ccccc1CSc1nc2ncc(Br)cc2[nH]1	-7.48% (inactive)	
O=C1c2ccccc2C(=O)N1Cc1ccncc1	-13.9% (inactive)	
COc1cc(OC)c2c(c1)OC(=O)CC2c1ccc2c(c1)OCO2 (stereo not given)	-12.6% [at 114 µM] (inactive)	
CCCn1c(-c2ccc(F)cc2)nc2c(N3CCN(Cc4nc(OC)cc(OC)n4)CC3)nc(C)nc21	-4.94% (inactive)	
COC(=O)c1ccccc1NC(=O)c1ccc(F)cc1	11.7% (inactive)	
CCOc1ccc(CCNC(=O)c2ccc3[nH]ccc3c2)cc1OCC	21.1% (inactive)	
Fc1cc(Nc2nc(-c3ccncc3)nc3ccccc23)ccc1C(F)(F)F		inactive
Cc1cc(C)n2ncc(C(=O)Nc3cccc(C#N)c3)c2n1	1.78% [at 16.9 µM] (inactive)	
CCN1CCN(Cc2ccc(NC(=O)Nc3ccc(Oc4cc(NC)ncn4)cc3)cc2C(F)(F)F)CC1	7.08% (inactive)	

Compound	activity change, negative = inhibition	Potency
COc1cccc(C2C(C#N)=C(NC(=O)NCc3ccccc3)Oc3ccc4ccccc4c32)c1 (stereo not given)	-2.89% (inactive)	
CC(=O)NC(c1cc(Cl)c2cccnc2c1O)C1CC1 (stereo not given)	5.8% (inactive)	
Cn1ccc2cc(-c3ccc4ncnc(NCc5cccnc5)c4c3)ccc21	10.7% (inactive)	
O=C(N[C@H]1CCN(C(=O)c2cc(C(F)(F)F)cc(C(F)(F)F)c2)[C@H](Cc2ccc(Cl)cc2)C1)c1ccnc2ccccc12	12.6% [at 28 µM] (inactive)	
O=C1CCCC2=C1C(c1[nH]ncc1Cl)N=C(Nc1nc3cccc(Cl)c3o1)N2 (stereo not given)	-11.5% (inactive)	
CNc1oc(-c2ccc(-c3ccccc3)cc2)nc1C#N	-3.73% (inactive)	
CCOC(=O)C1CCC(C(=O)Nc2ccc([S+](=O)([O-])Nc3nccs3)cc2)CC1 (stereo not given)	6.77% (inactive)	
CCCn1c(-c2ccc(F)cc2)nc2c(NCCN3CCSCC3)nc(C)nc21	14.5% (inactive)	
Cc1c(P(=S)(c2ccccc2)c2ccccc2)[n+]2ccccc2n1CC(=O)c1ccccc1	1.11% (inactive)	
O=[S+]([O-])(c1ccc2nsnc2c1)N1CCN([S+](=O)([O-])c2c(F)cccc2F)CC1	-2.56% (inactive)	
O=C(Nc1ccc(S(=O)(=O)Nc2nccs2)cc1)C1CC(OCc2ccccc2)C1 (stereo not given)	11.4% (inactive)	
COc1ccc(C2=Nn3c(nnc3-c3ccc(OC)c(OC)c3)SC2)cc1	7.88% (inactive)	
CC(=O)Nc1ccc(NC(=S)NC(=O)c2ccc(C(C)(C)C)cc2)cc1	-6.09% (inactive)	
O=C(Cn1nc(-c2ccc(OC(F)(F)F)cc2)ccc1=O)NCCc1ccccc1	2.46% (inactive)	
O=C1CCCC2=C1C(c1ncccc1C(F)(F)F)N=C(Nc1nc3ccccc3o1)N2 (stereo not given)	8.43% (inactive)	
CC(=O)N1CCc2cc(S(=O)(=O)Nc3ccc(C)c(C)c3)ccc21	-6.55% (inactive)	
Oc1ccc(COC2CCCC2)c2cccnc12	-0.999% (inactive)	
C=CCNc1oc(-c2ccc(Cl)cc2)nc1C#N	3.74% (inactive)	
CN1[C@@H]2CC[C@H]1CC(OC(c1ccccc1)c1ccccc1)C2 (stereo not given in full)	-1.57% (inactive)	
Cc1cnc(-c2ccccc2C2COC2)nc1NCc1ccc(-c2cccnc2)cc1		inactive

molecular target: Retinaldehyde dehydrogenase 3 (Homo sapiens) (UniProt P47895); assay: qHTS for Inhibitors of the Aldehyde Dehydrogenase Family (ALDH1A3) Primary screen (AID 2061315); conditions: ALDH inhibition qHTS; series mostly up to 56 µM; activity change, negative = inhibition: at the top concentration;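 also: plate controls were DMSO vehicle for no effect and reference inhibitor for full effect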

Compound	activity change, negative = inhibition	Potency
Cc1cnc(-c2ccccc2C(C)C)nc1NCc1ccc(-c2cccnc2)cc1	49.2% (inactive)	
CC(=O)Nc1sc2c(c1-c1nc(-c3ccccc3)cs1)CCN(C(C)C)C2	-12.9% (inactive)	
Cc1ccc(S(=O)(=O)Nc2cccc(C(=O)Nc3nc(-c4ccc(Cl)cc4)cs3)c2)cc1	12.4% (inactive)	
Cc1cc(C)n2ncc(C(=O)NC3CCC(C(C)(C)C)CC3)c2n1 (stereo not given)		inactive
O=C(Nc1ncc(Cc2ccc(C(F)(F)F)cc2)s1)c1cccc(-c2ccccc2)c1	3.35% (inactive)	
Cc1cn(-c2cc(F)cc(NC(=O)c3ccc(C)c(Nc4nccc(-c5cccnc5)n4)c3)c2)cn1	-2.44% (inactive)	
CC(=O)c1cccc(NC(=O)Nc2nnc(-c3ccncc3)s2)c1	-1.67% (inactive)	
CC1=C(C(=O)Nc2ccon2)C(c2ccccc2Br)N=C(Nc2nc3ccccc3o2)N1 (stereo not given)	24.1% (inactive)	
COCCNc1nc(C)nc2c1nc(-c1ccccc1)n2CCN1CCCCC1	-4.16% (inactive)	
COc1ccc2nc(-c3ccccc3OCc3ccccc3)sc2c1	-18.5% (inactive)	
Cn1nnnc1Sc1ncnc2scc(-c3ccc[nH]3)c12	13.7% (inactive)	
Cc1ccccc1CSc1nc2ncc(Br)cc2[nH]1	1.54% (inactive)	
O=C1c2ccccc2C(=O)N1Cc1ccncc1	-3.18% (inactive)	
COc1cc(OC)c2c(c1)OC(=O)CC2c1ccc2c(c1)OCO2 (stereo not given)	-15% [at 114 µM] (inactive)	
CCCn1c(-c2ccc(F)cc2)nc2c(N3CCN(Cc4nc(OC)cc(OC)n4)CC3)nc(C)nc21	-23% (inactive)	
COC(=O)c1ccccc1NC(=O)c1ccc(F)cc1	7.77% (inactive)	
CCOc1ccc(CCNC(=O)c2ccc3[nH]ccc3c2)cc1OCC	3.51% (inactive)	
Fc1cc(Nc2nc(-c3ccncc3)nc3ccccc23)ccc1C(F)(F)F		inactive
Cc1cc(C)n2ncc(C(=O)Nc3cccc(C#N)c3)c2n1	-11.8% [at 16.9 µM] (inactive)	
CCN1CCN(Cc2ccc(NC(=O)Nc3ccc(Oc4cc(NC)ncn4)cc3)cc2C(F)(F)F)CC1	8.39% (inactive)	

Compound	activity change, negative = inhibition	Potency
COc1cccc(C2C(C#N)=C(NC(=O)NCc3ccccc3)Oc3ccc4ccccc4c32)c1 (stereo not given)	0.374% (inactive)	
CC(=O)NC(c1cc(Cl)c2cccnc2c1O)C1CC1 (stereo not given)	19.6% (inactive)	
Cn1ccc2cc(-c3ccc4ncnc(NCc5cccnc5)c4c3)ccc21	-1.77% (inactive)	
O=C(N[C@H]1CCN(C(=O)c2cc(C(F)(F)F)cc(C(F)(F)F)c2)[C@H](Cc2ccc(Cl)cc2)C1)c1ccnc2ccccc12	3.44% [at 28 µM] (inactive)	
O=C1CCCC2=C1C(c1[nH]ncc1Cl)N=C(Nc1nc3cccc(Cl)c3o1)N2 (stereo not given)	8.4% (inactive)	
CNc1oc(-c2ccc(-c3ccccc3)cc2)nc1C#N	11% (inactive)	
CCOC(=O)C1CCC(C(=O)Nc2ccc([S+](=O)([O-])Nc3nccs3)cc2)CC1 (stereo not given)	6.09% (inactive)	
CCCn1c(-c2ccc(F)cc2)nc2c(NCCN3CCSCC3)nc(C)nc21	3.39% (inactive)	
Cc1c(P(=S)(c2ccccc2)c2ccccc2)[n+]2ccccc2n1CC(=O)c1ccccc1	12.6% (inactive)	
O=[S+]([O-])(c1ccc2nsnc2c1)N1CCN([S+](=O)([O-])c2c(F)cccc2F)CC1	-6.55% (inactive)	
O=C(Nc1ccc(S(=O)(=O)Nc2nccs2)cc1)C1CC(OCc2ccccc2)C1 (stereo not given)	9.36% (inactive)	
COc1ccc(C2=Nn3c(nnc3-c3ccc(OC)c(OC)c3)SC2)cc1	1.94% (inactive)	
CC(=O)Nc1ccc(NC(=S)NC(=O)c2ccc(C(C)(C)C)cc2)cc1	18.4% (inactive)	
O=C(Cn1nc(-c2ccc(OC(F)(F)F)cc2)ccc1=O)NCCc1ccccc1	-24.3% (inactive)	
O=C1CCCC2=C1C(c1ncccc1C(F)(F)F)N=C(Nc1nc3ccccc3o1)N2 (stereo not given)	8.5% (inactive)	
CC(=O)N1CCc2cc(S(=O)(=O)Nc3ccc(C)c(C)c3)ccc21	5.13% (inactive)	
Oc1ccc(COC2CCCC2)c2cccnc12	43.4% (inactive)	
C=CCNc1oc(-c2ccc(Cl)cc2)nc1C#N	7.04% (inactive)	
CN1[C@@H]2CC[C@H]1CC(OC(c1ccccc1)c1ccccc1)C2 (stereo not given in full)	-3.71% (inactive)	
Cc1cnc(-c2ccccc2C2COC2)nc1NCc1ccc(-c2cccnc2)cc1		inactive
